Reference: PubChem BioAssay (EPA / NIEHS)
Several values for one entry are separate records, joined by “and”; a condition that tells them apart may be missing. Equal values may be shown once. Records with an inconclusive call do not appear. Activity calls are given as the source filed them. How the source made its calls, unless noted: active means hit-call score of the fitted dose curve at least 0.9, where 1 is the maximum; inactive means score below 0.9.

Key:
[1] = target: Nuclear respiratory factor 1 (Homo sapiens) (UniProt Q16656); assay: ATG_NRF1_CIS: Attagene CIS-FACTORIAL HepG2 Assay for human Nuclear Respiratory Factor 1 (NRF1) Orphan Gene (AID 2282987); conditions: HepG2 NRF1 cis-element reporter, Attagene multiplex; actives raise or lower the signal
Chain of Nuclear respiratory factor 1 (Homo sapiens) (Q16656 whole entry, looked up): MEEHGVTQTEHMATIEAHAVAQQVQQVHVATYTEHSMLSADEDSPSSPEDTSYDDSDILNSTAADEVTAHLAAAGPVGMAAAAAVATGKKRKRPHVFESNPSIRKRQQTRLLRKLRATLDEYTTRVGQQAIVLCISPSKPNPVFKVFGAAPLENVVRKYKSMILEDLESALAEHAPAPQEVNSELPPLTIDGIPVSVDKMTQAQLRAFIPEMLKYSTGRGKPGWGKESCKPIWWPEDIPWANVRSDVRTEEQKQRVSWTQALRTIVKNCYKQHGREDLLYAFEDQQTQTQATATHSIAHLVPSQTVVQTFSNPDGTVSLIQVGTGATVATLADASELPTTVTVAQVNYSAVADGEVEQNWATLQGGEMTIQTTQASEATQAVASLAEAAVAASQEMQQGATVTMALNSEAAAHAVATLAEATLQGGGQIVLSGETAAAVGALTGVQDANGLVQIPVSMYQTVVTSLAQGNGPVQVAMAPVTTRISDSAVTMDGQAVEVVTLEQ
How it was run: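 Measured: fluorescent reporter-specific RT-PCR products from transfected HepG2 cells, separated by capillary electrophoresis. Exposure lasted 24 h. Analysis used bidirectional curve fitting with DMSO as negative control.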

[2] = ATG_NFI_CIS: Attagene CIS-FACTORIAL HepG2 Assay for human Nuclear Factor I (NFI) (AID 2282989); conditions: HepG2 cis-regulatory reporter, NFI response element transcription; actives raise or lower the signal
How it was run: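 After transient transfection of HepG2 with cis-promoter reporter constructs and 24 h dosing, RNA is reverse-transcribed, amplified, 6-FAM end-labelled and HpaI-digested before capillary analysis. Bidirectional curve fitting against DMSO.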

[3] = target: Myc proto-oncogene protein (Homo sapiens) (UniProt P01106); assay: ATG_Myc_CIS: Attagene CIS-FACTORIAL HepG2 Assay for human Myelocytomatosis (Myc) Proto-Oncogene Transcription Factor (AID 2282990); conditions: HepG2, Attagene cis-reporter transcription factor activity; actives raise or lower the signal
Chain of Myc proto-oncogene protein (Homo sapiens) (P01106 whole entry, looked up): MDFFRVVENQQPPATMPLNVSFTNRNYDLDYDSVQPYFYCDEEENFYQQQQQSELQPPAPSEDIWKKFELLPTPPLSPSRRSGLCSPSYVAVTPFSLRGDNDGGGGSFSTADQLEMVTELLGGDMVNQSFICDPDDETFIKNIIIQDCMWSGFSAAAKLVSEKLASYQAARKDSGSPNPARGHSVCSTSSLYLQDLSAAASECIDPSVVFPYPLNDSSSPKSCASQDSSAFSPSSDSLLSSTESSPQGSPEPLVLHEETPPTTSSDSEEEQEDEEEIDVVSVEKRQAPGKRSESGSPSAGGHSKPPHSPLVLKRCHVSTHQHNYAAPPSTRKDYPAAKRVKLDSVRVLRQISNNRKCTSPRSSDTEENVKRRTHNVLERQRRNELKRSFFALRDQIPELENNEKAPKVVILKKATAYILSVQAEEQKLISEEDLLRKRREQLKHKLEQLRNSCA
How it was run: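 Multiplexed cis-reporter transcription in HepG2 cells after 24 h chemical treatment. Reporter mRNA measured by RT-PCR and capillary electrophoresis fluorescence; activity fitted bidirectionally against DMSO control.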

[4] = ATG_NF_kB_CIS: Attagene CIS-FACTORIAL HepG2 Assay for human Nuclear Factor Kappa B (NF-kB) (AID 2282991); conditions: HepG2 Attagene cis-factorial NF-kB reporter mRNA; actives raise or lower the signal
How it was run: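 Fluorescence of labelled RT-PCR products separated by capillary electrophoresis gives reporter mRNA levels from transfected HepG2 cells exposed 24 h; values are fitted in both directions relative to DMSO.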

[5] = ATG_NRF2_ARE_CIS: Attagene CIS-FACTORIAL HepG2 Assay for human Nuclear Factor Erythroid 2 Related Factor 2 (NFR2) response to Antioxidant Response Elements (ARE) (AID 2282992); conditions: HepG2 Attagene ARE/NRF2 reporter, transcription factor activity; actives raise or lower the signal
How it was run: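 Transient MRTU transfection of HepG2; 24 h compound exposure; TriZol RNA, RT with oligo(dT), PCR, 6-FAM primer extension, HpaI cut, CE. Bidirectional fit vs DMSO.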

[6] = ATG_Oct_MLP_CIS: Attagene CIS-FACTORIAL HepG2 Assay for human Octamer-Binding Transcription Factor (Oct) (AID 2282993); conditions: HepG2 Attagene cis-factorial Oct reporter, mRNA; actives raise or lower the signal
How it was run: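 Cells of the HepG2 line express promoter-controlled reporter sequences whose mRNA levels, after 24 h treatment, are measured by RT-PCR and capillary electrophoresis. Increases and decreases are scored relative to DMSO.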

[7] = target: Cellular tumor antigen p53 (Homo sapiens) (UniProt P04637); assay: ATG_p53_CIS: Attagene CIS-FACTORIAL HepG2 Assay for human p53 Transcription Factor (AID 2282994); conditions: HepG2 p53 cis-element reporter, Attagene mRNA; actives raise or lower the signal
Chain of Cellular tumor antigen p53 (Homo sapiens) (P04637 whole entry, looked up): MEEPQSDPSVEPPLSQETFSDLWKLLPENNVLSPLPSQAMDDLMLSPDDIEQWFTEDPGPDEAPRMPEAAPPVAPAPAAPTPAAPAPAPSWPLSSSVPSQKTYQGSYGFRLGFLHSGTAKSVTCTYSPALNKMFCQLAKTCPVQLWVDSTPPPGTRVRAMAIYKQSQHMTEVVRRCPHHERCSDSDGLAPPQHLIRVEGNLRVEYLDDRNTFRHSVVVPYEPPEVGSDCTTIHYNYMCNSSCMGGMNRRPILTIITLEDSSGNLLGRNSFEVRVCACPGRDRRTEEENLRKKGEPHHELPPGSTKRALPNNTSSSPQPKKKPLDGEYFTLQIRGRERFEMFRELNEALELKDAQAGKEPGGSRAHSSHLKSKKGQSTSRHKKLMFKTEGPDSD
How it was run: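 HepG2, transient MRTU transfection (cis promoter elements, endogenous TFs); 24 h dosing; RNA isolation, RT-PCR, 6-FAM primer extension, HpaI digest, CE fluorescence; bidirectional fit vs DMSO.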

[8] = BSK_3C_TissueFactor: BioMAP Diversity Plus: 3C Assay for Tissue Factor Biomarker Activity (AID 2282997); conditions: BioMAP 3C HUVEC, tissue factor biomarker readout; actives raise or lower the signal
How it was run: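 Values derive from bidirectional curve fitting against DMSO of Tissue Factor ELISA signals, taken 24 h after dosing primary human umbilical vein endothelial cells.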

[9] = BSK_3C_uPAR: BioMAP Diversity Plus: 3C Assay for Urokinase-type plasminogen activator receptor (uPAR) Biomarker Activity (AID 2282998); conditions: BioMAP 3C HUVEC, uPAR biomarker ELISA; actives raise or lower the signal
How it was run: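 Endothelial primary cells of human umbilical vein origin received test chemical; 24 h later uPAR was assayed by ELISA. Fitting was bidirectional, DMSO as negative control.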

[10] = BSK_3C_VCAM1: BioMAP Diversity Plus: 3C Assay for Vascular cell adhesion molecule 1 (VCAM1) Biomarker Activity (AID 2282999); conditions: BioMAP 3C HUVEC, VCAM1 ELISA, cytokine-stimulated; actives raise or lower the signal
How it was run: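 Human umbilical vein endothelial cells were dosed with compound for 24 h, after which cell-surface VCAM-1 was quantified by ELISA. Bidirectional curve fitting used DMSO as negative control and activity baseline.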

[11] = BSK_4H_Eotaxin3: BioMAP Diversity Plus: 4H Assay for Eotaxin 3 Biomarker Activity (AID 2283000); conditions: primary human endothelial cells (HUVEC); actives raise or lower the signal;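 on outcome: CCL26 protein level quantified by ELISA in parallel with SRB cytotoxicity check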
How it was run: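 Endothelial primary cells (human umbilical vein) exposed to compound for 24 h. ELISA detection of Eotaxin-3.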

[12] = target: human Peroxisome Proliferator-activated Receptor alpha (PPARa), PPARA (gene 5465) (UniProt Q07869); assay: ATG_PPARa_TRANS: Attagene TRANS-FACTORIAL HepG2 Assay for human Peroxisome Proliferator-activated Receptor alpha (PPARa) (AID 2283001; active means hit-call score of the fitted dose curve at least 0.9, where 1 is the maximum)
Chain of human Peroxisome Proliferator-activated Receptor alpha (PPARa), PPARA (gene 5465) (Q07869 whole entry, looked up, the tested form may be a part): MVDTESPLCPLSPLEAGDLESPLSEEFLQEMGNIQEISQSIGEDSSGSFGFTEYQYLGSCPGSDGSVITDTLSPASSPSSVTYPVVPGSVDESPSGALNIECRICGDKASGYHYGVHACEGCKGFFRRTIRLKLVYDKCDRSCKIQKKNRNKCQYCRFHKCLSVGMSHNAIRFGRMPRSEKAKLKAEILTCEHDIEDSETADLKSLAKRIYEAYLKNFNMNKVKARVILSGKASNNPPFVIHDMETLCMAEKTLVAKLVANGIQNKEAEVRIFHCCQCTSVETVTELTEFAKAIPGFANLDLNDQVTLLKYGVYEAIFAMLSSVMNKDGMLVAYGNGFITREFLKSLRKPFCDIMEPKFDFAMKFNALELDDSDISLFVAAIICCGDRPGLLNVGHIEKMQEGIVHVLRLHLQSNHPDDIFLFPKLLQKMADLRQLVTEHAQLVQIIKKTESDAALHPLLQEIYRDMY
How it was run: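 HepG2 cells transiently transfected with multiplexed GAL4-UAS reporter units and chimeric NR-Gal4 constructs were dosed for 24 h. Reporter mRNA was measured by RT-PCR with fluorescent labelling and capillary electrophoresis; gain of signal fitted against DMSO.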

[13] = target: human Peroxisome Proliferator-activated Receptor delta (PPARd), PPARD (gene 5467) (UniProt Q03181); assay: ATG_PPARd_TRANS: Attagene TRANS-FACTORIAL HepG2 Assay for human Peroxisome Proliferator-activated Receptor delta (PPARd) (AID 2283002; active means hit-call score of the fitted dose curve at least 0.9, where 1 is the maximum)
Chain of human Peroxisome Proliferator-activated Receptor delta (PPARd), PPARD (gene 5467) (Q03181 whole entry, looked up, the tested form may be a part): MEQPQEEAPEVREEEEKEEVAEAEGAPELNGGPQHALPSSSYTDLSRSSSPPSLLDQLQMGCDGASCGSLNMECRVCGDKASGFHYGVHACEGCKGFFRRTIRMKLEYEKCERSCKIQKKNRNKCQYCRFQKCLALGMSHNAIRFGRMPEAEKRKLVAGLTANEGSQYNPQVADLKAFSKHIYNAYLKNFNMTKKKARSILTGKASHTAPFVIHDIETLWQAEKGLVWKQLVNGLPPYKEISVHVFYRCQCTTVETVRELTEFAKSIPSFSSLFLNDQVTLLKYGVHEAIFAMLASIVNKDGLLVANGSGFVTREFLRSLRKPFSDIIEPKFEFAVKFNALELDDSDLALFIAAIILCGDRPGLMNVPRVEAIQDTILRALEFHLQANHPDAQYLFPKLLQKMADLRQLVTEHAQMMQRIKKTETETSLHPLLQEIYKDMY
How it was run: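 Multiplexed trans-activation format: HepG2 liver cells expressing exogenous NR-Gal4 chimeras and GAL4-UAS reporters were exposed for 24 h. Reporter mRNA was detected by RT-PCR with capillary electrophoresis fluorescence; activity fitted as gain of signal relative to DMSO.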

[14] = read-out: Intercellular Adhesion Molecule 1 (ICAM1), ICAM1 (gene 3383); assay: BSK_3C_ICAM1: BioMAP Diversity Plus: 3C Assay for Intercellular Adhesion Molecule 1 (ICAM1) Biomarker Activity (AID 2283003); conditions: primary human endothelial cells (HUVEC); actives raise or lower the signal
How it was run: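 Human vascular endothelial primary cells, 3C conditions, 24 h treatment. ICAM-1 by ELISA.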

[15] = BSK_3C_Proliferation: Cell Proliferation Assessment in the BioMAP Diversity Plus: 3C Assay (AID 2283006); conditions: primary human endothelial cells (HUVEC);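 on AC50: potency may reflect either rise or fall in cell number versus DMSO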
How it was run: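 Proliferation of human vascular endothelial primary cells after 48 h dosing, quantified as SRB-stained protein at 560 nm relative to DMSO.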

[16] = target: Peroxisome proliferator-activated receptor gamma (Homo sapiens) (UniProt P37231); assay: ATG_PPARg_TRANS: Attagene TRANS-FACTORIAL HepG2 Assay for human Peroxisome Proliferator-activated Receptor-gamma (PPARg) (AID 2283007; active means hit-call score of the fitted dose curve at least 0.9, where 1 is the maximum)
Chain of Peroxisome proliferator-activated receptor gamma (Homo sapiens) (P37231 whole entry, looked up): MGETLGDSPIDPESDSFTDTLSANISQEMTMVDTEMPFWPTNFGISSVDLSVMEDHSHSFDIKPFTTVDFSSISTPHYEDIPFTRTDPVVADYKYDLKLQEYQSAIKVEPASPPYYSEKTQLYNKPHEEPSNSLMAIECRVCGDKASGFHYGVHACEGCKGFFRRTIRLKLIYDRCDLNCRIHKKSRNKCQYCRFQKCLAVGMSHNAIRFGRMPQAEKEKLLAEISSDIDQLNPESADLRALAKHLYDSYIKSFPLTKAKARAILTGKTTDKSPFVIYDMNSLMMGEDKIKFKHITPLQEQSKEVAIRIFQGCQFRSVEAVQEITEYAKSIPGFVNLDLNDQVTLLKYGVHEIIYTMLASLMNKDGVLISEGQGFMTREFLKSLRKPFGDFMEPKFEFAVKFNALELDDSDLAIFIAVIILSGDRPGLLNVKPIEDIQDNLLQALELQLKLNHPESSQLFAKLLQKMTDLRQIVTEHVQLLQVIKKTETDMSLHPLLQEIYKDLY
How it was run: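 Twenty-four hours after chemical dosing of transiently transfected HepG2 cells, isolated RNA was converted to cDNA, reporter sequences amplified and 6-FAM-labelled, then HpaI-digested and analysed by capillary electrophoresis. Signal increase against DMSO was fitted.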

[17] = target: Nuclear receptor subfamily 1 group I member 2 (Homo sapiens) (UniProt O75469); assay: ATG_PXR_TRANS: Attagene TRANS-FACTORIAL HepG2 Assay for human Pregnane X Receptor (PXR) (AID 2283008; active means hit-call score of the fitted dose curve at least 0.9, where 1 is the maximum)
Chain of Nuclear receptor subfamily 1 group I member 2 (Homo sapiens) (O75469 whole entry, looked up, the tested form may be a part): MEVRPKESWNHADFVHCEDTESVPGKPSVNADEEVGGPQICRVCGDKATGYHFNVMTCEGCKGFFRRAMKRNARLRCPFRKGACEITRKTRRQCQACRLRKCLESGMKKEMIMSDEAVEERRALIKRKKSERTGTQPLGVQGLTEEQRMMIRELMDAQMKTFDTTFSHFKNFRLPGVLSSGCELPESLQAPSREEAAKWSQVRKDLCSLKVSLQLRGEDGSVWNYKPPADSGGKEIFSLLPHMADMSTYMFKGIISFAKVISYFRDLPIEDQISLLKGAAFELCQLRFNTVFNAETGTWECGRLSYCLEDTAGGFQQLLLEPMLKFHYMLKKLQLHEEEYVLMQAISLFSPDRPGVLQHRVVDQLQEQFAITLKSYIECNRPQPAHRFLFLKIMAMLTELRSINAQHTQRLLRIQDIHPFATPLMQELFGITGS
How it was run: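 Read-out is fluorescence of labelled reporter cDNA fragments separated by capillary electrophoresis after RT-PCR and HpaI digestion. Source: HepG2 cells carrying PXR-GAL4/UAS reporter constructs, treated 24 h; activity fitted upward relative to DMSO.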

[18] = target: human Retinoic Acid Receptor beta (RARb), RARB (gene 5915) (UniProt P10826); assay: ATG_RARb_TRANS: Attagene TRANS-FACTORIAL HepG2 Assay for human Retinoic Acid Receptor beta (AID 2283004; active means hit-call score of the fitted dose curve at least 0.9, where 1 is the maximum)
Chain of human Retinoic Acid Receptor beta (RARb), RARB (gene 5915) (P10826 whole entry, looked up, the tested form may be a part): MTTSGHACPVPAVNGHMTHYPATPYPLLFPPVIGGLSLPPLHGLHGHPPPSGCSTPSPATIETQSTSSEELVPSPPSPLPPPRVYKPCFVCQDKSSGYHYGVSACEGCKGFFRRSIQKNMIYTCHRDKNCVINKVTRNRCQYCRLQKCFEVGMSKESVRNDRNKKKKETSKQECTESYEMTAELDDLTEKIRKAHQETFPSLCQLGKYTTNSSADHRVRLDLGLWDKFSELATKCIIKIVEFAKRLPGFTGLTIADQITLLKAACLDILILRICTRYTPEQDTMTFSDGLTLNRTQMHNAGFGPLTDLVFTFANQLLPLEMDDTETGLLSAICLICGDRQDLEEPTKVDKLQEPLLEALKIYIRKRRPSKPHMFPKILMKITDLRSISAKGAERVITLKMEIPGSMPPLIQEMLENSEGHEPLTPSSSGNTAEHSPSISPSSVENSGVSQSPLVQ
How it was run: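 HepG2, transient MRTU transfection, NR–Gal4 chimera, 24 h treatment; RT-PCR plus CE fluorescence detection of reporter mRNA; gain of signal vs DMSO.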

[19] = target: Retinoic acid receptor alpha (Homo sapiens) (UniProt P10276); assay: ATG_RARa_TRANS: Attagene TRANS-FACTORIAL HepG2 Assay for human Retinoic Acid Receptor alpha (RARa) (AID 2283005; active means hit-call score of the fitted dose curve at least 0.9, where 1 is the maximum)
Chain of Retinoic acid receptor alpha (Homo sapiens) (P10276 whole entry, looked up, the tested form may be a part): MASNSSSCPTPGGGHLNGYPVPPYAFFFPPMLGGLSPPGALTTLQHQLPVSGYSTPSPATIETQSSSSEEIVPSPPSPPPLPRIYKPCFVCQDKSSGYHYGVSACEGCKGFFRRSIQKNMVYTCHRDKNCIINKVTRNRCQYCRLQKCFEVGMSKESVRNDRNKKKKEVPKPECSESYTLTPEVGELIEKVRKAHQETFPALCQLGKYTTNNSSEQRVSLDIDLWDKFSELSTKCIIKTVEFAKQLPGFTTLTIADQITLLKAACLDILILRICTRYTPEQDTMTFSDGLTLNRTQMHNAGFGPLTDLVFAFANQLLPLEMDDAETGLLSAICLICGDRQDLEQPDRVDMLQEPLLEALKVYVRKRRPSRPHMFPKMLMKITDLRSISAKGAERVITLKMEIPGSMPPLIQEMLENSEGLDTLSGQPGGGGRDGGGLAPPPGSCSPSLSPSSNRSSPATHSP
How it was run: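 HepG2 cells transiently transfected with multiple reporter units expressing chimeric RARα-GAL4 fusion, with GAL4-UAS-driven reporters. After 24 h compound exposure, reporter mRNA induction quantified by RT-PCR and capillary electrophoresis with fluorescent labeling; gain-of-signal fitted relative to DMSO control.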

[20] = target: human Retinoic Acid Receptor gamma (RARg), RARG (gene 5916) (UniProt P13631); assay: ATG_RARg_TRANS: Attagene TRANS-FACTORIAL HepG2 Assay for human Retinoic Acid Receptor gamma (RARg) (AID 2283009; active means hit-call score of the fitted dose curve at least 0.9, where 1 is the maximum)
Chain of human Retinoic Acid Receptor gamma (RARg), RARG (gene 5916) (P13631 whole entry, looked up, the tested form may be a part): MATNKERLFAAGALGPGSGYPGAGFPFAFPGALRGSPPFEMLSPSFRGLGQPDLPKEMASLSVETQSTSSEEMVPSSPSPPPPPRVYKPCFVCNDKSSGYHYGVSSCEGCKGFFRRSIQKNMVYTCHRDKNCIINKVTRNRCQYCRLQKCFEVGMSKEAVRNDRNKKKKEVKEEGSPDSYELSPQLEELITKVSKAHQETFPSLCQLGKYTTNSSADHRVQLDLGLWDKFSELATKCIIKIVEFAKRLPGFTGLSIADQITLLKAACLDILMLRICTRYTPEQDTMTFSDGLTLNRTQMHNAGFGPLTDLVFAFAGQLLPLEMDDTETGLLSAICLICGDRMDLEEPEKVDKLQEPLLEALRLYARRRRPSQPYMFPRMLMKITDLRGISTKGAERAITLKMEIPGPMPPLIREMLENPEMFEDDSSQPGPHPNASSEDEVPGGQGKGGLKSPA
How it was run: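 HepG2, RARg-GAL4 TRANS system, 24 h exposure; reporter mRNA by RT-PCR + CE fluorescence; increase over DMSO.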

NC(=O)C(F)(F)C(F)(F)C(F)(F)C(F)F
outcome [1]: inactive
outcome [2]: inactive
outcome [3]: inactive
outcome [4]: inactive
outcome [5]: inactive
outcome [6]: inactive
outcome [7]: inactive
outcome [8]: inactive
outcome [9]: inactive
outcome [10]: inactive
outcome [11]: inactive
outcome [12]: inactive
outcome [13]: inactive
outcome [14]: inactive
outcome [15]: inactive
outcome [16]: inactive
outcome [17]: inactive

O=S(=O)(Cl)C(F)(F)C(F)(F)C(F)(F)C(F)(F)C(F)(F)C(F)(F)C(F)(F)C(F)(F)F
outcome [1]: inactive
outcome [2]: inactive
outcome [3]: inactive
outcome [4]: inactive
AC50 [5]: 70.3 µM (active)
outcome [6]: inactive
outcome [7]: inactive
outcome [8]: inactive
AC50 [9]: 45.8 µM (active) and 47.4 µM (active)
outcome [10]: inactive
outcome [11]: inactive
outcome [12]: inactive
outcome [13]: inactive
outcome [14]: inactive
outcome [18]: inactive
outcome [19]: inactive
outcome [15]: inactive
AC50 [16]: 34.9 µM (active)
outcome [17]: inactive
outcome [20]: inactive

NCC(F)(F)C(F)(F)C(F)(F)C(F)(F)C(F)(F)C(F)(F)F
outcome [1]: inactive
outcome [2]: inactive
outcome [3]: inactive
outcome [4]: inactive
outcome [5]: inactive
outcome [6]: inactive
outcome [7]: inactive
outcome [8]: inactive
outcome [9]: inactive
outcome [10]: inactive
outcome [11]: inactive
outcome [12]: inactive
outcome [13]: inactive
outcome [14]: inactive
outcome [18]: inactive
outcome [19]: inactive
outcome [15]: inactive
outcome [16]: inactive
outcome [17]: inactive

CC(C)CCCC(C)CCO (centres undefined)
outcome [1]: inactive
outcome [2]: inactive
outcome [3]: inactive
outcome [4]: inactive
outcome [5]: inactive
outcome [6]: inactive
outcome [7]: inactive
AC50 [8]: 36.4 µM (active)
AC50 [9]: 26.7 µM (active)
AC50 [10]: 33.9 µM (active)
AC50 [11]: 36.5 µM (active)
outcome [12]: inactive
outcome [13]: inactive
AC50 [14]: 35.5 µM (active)
AC50 [15]: 30.4 µM (active)
outcome [16]: inactive
outcome [17]: inactive

FC(F)(F)C(F)(F)C(F)(F)C(F)(F)C(F)(F)C(F)(F)CC[Si](Cl)(Cl)Cl
outcome [1]: inactive
outcome [2]: inactive
outcome [3]: inactive
outcome [4]: inactive
outcome [5]: inactive
outcome [6]: inactive
outcome [7]: inactive
outcome [8]: inactive
outcome [9]: inactive
outcome [10]: inactive
outcome [11]: inactive
outcome [12]: inactive
outcome [14]: inactive
outcome [18]: inactive
outcome [15]: inactive
outcome [16]: inactive
outcome [17]: inactive
outcome [20]: inactive

O=C(c1ccccc1)c1ccc(O)cc1O
outcome [1]: inactive
outcome [2]: inactive
outcome [3]: inactive
outcome [4]: inactive
AC50 [5]: 66.8 µM (active)
outcome [6]: inactive
outcome [7]: inactive
outcome [8]: inactive
outcome [9]: inactive
outcome [10]: inactive
outcome [11]: inactive
outcome [12]: inactive
outcome [14]: inactive
outcome [18]: inactive
outcome [15]: inactive
AC50 [16]: 42.5 µM (active)
outcome [17]: inactive
outcome [20]: inactive
